Source: ChEMBL document CHEMBL3988442, “University of Dundee, Small-Polar-MMV Screening Library” (2021)

Experiments:
[1] = target: T1, Aspartate--tRNA(Asp/Asn) ligase (Mycobacterium tuberculosis (strain ATCC 25618 / H37Rv)) (UniProt P9WFW3); assay: Assay for Asp RNA synthetase-1 from Mycobacterium tuberculosis; format: functional; parameters: scale not given: direction of the effect not stated beside the values; details: 30 µM; also: in the data most compounds retested in dose-response had high values
T1 sequence (whole entry): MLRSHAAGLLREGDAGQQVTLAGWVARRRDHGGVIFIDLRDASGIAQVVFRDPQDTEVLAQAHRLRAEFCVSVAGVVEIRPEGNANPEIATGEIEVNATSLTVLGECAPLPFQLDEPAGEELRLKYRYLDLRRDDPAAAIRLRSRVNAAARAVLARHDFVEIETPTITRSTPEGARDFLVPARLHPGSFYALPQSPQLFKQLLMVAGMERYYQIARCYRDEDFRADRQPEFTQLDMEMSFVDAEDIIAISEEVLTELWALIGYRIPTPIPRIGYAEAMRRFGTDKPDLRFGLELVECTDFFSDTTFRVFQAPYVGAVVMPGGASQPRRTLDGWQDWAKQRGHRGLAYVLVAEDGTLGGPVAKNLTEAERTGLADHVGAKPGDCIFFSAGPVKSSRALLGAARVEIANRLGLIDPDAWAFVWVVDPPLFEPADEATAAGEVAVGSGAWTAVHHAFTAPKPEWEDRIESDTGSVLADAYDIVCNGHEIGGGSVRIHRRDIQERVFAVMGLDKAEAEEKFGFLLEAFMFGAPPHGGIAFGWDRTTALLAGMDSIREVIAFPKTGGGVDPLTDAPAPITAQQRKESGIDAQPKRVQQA

[2] = target: Shiga toxin 2 (Escherichia coli O157:H7) (UniProt P09385+P09386); assay: E. coli 0.157:H7 Shiga Toxin SOP - stx2 screening assay; format: functional; parameters: scale not given: direction of the effect not stated beside the values; details: 30 µM

SMILES | Percent Effect [1] [%] | Percent Effect [2] [%]
COCC(=O)N1CCN(C(=O)c2scnc2C)CC1 | -5.75 | -11
CCc1[nH]ncc1C(=O)N1CCCN(Cc2cnn(C)c2)CC1 | -0.259 | 17.2
CN(C)C(=O)N1CCOCC2(CCN(c3ccccn3)C2)C1 (stereo unspecified) | 1.11 | -15.4
N#Cc1ccc(CN2CCN(C(=O)c3cc(C4CC4)[nH]n3)CC2)cc1 | -2.71 | -17.1
CN(C)Cc1ccc(C2CCCCN2C(=O)c2cc(C3CC3)n[nH]2)cc1 (stereo unspecified) | -1.82 | 2.95
COCc1nc(C(=O)N2CCCCC2Cn2cccn2)cs1 (stereo unspecified) | 1.01 | 16.6
Cc1cc(C2CCCN(C(=O)c3cnccn3)C2)ccn1 (stereo unspecified) | -0.521 | -14.3
CCn1cc(CN2CCCN(C(=O)c3ccn(C)c(=O)c3)CC2)cn1 | 1.33 | -0.744
CC(C)OCCOCc1cccc(NC(=O)NCCn2ccnc2)c1 | 2.56 | -31.1
COc1cc(C(=O)N(Cc2ccco2)C2CC2)cc2c1OCCO2 | 1.56 | -6.37
CC(=O)N1CCN(c2ccc3ccc(C(=O)NC4CCCC4)cn23)CC1 | -0.91 | -45
COCc1cc(NCCc2ccc(F)cc2)n2nccc2n1 | 4.6 | 4.14
O=C(NC(CO)CO)c1coc(COc2cccc(F)c2)n1 | -1.14 | -3.72
CCOc1ccnc(N2CCN(C(=O)C(C)(C)C#N)CC2)n1 | 4.55 | 37.3
CCOC(=O)N1CCN(C(=O)c2ccc3ccn(C)c3c2)CC1 | -0.585 | 1.39
Clc1snnc1CN1CCOC(CNc2cccnn2)C1 (stereo unspecified) | -1.85 | -5.91
Cc1ncc(CN2Cc3ccccc3O[C@]3(CC[C@H](CO)CC3)C2)cn1 | 0.551 | 18.1
CCCN1CCC(NC(=O)c2ccc(F)cc2I)CC1 | -6.77 | 2.29
CCN(CC(=O)NC)S(=O)(=O)N1CCCCCC1 | 1.14 | 6.63
CN(C)S(=O)(=O)N1CCC2(CCCN(Cc3ccc(F)cc3)C2=O)C1 (stereo unspecified) | -2.05 | -20.5
CC(C)c1noc(CN2CCN(C(=O)c3ccccc3F)CC2)n1 | -2.91 | 12.1
c1ccc2oc(NC3CCCN(Cc4noc(C5CC5)n4)C3)nc2c1 (stereo unspecified) | -5.59 | -6.82
COC(=O)C(c1cc(F)ccc1F)N(C)C(=O)c1csnn1 (stereo unspecified) | 3.92 | -19.1
COc1cc2cc(C(=O)O)n(C)c2cc1OC | -0.697 | -0.0542
CN(C(=O)Cn1nc(-c2ccc(F)cc2)ccc1=O)C1CCS(=O)(=O)C1 (stereo unspecified) | 3.06 | 1.8

SMILES | Percent Effect [1] [%] | Percent Effect [2] [%]
CC(C)N1CC(C(=O)NCCc2csc(-c3ccncc3)n2)CC1=O (stereo unspecified) | 2.56 | -26.5
Cc1ccc2nc(C3CCN(CCO)CC3)nn2c1 | 2.18 | -3.64
C[C@@H]1C[C@@H]2CCN(C(=O)c3cnccn3)C[C@H]2O1 | 0.69 | -15.2
CCCc1cc(CNC(=O)C2CCOc3ccccc3C2)on1 (stereo unspecified) | 2.59 | 17.5
CCC1CN(Cc2ccccc2)CCN1Cc1nnc(C2CCC2)o1 (stereo unspecified) | -4.92 | -9.86
Cc1cc(C(=O)N2CC[C@@H]3CN(c4ncccn4)CCO[C@@H]3C2)c(C)o1 | 7.23 | -7.5
O=C(Cc1ccsc1)N1C[C@@H]2CN(Cc3ccoc3)CCO[C@@H]2C1 | -1.48 | -6.92
CCn1c(C)nnc1CN(C)C1CCN(Cc2cnc(C)cn2)C1 (stereo unspecified) | 2.78 | -19
CNCC(=O)N1CCC(c2ccnc(Nc3ccc(C)cn3)n2)C1 (stereo unspecified) | 2.93 | -58.2
c1ccc(-c2cnc(CN3CCCC3Cn3cncn3)o2)cc1 (stereo unspecified) | -6.65 | 8.27
CC(=O)N1CCCCC1c1cc(CO)[nH]n1 (stereo unspecified) | -3.86 | 7.89
O=C(NCCCN1CCOCC1)c1ccn(-c2ccc3ccccn23)n1 | 3.71 | -18.9
CCc1nc(C2CCCN(C(=O)c3cnn(CC)c3)C2)no1 (stereo unspecified) | 2.22 | 3.55
NC(=O)NCC(=O)N1C[C@H]2CC[C@@H]1CN(C1Cc3ccccc3C1)C2 | 6.33 | -7
Cc1noc(NC(=O)c2ccc(Br)s2)n1 | 2.08 | 49.8
COc1ccc(C(=O)N2Cc3c(Cn4ccnc4)nn(C)c3C2)cc1 | -10.7 | -6.82
Cc1nc(COC[C@]23COC[C@H]2CN(Cc2ccoc2)C3)cs1 | -0.55 | 4.86
COc1ccccc1CNC(=O)N1CCCC(NS(C)(=O)=O)C1 (stereo unspecified) | 1.76 | 23.8
CCOc1cc(C)nc(N2CCN(C(=O)c3ccnn3C)CC2)n1 | -2.8 | 2.54
Cn1ncc2c(=O)[nH]c(CN(Cc3ccco3)C3CCCC3)nc21 | -7.5 | -31.6
O=C(c1ccc[nH]1)N1C[C@H]2CN(Cc3cccc(F)c3)C(=O)[C@H]2C1 | 0.565 | -9.53
Cc1ccc2c(n1)N(CCN(C)C)CCN(C(=O)c1ccc[nH]1)C2 | 8.78 | -14.6
Cc1nn(C)c(N2CCOCC2)c1CNC(C)c1ccco1 (stereo unspecified) | -3.01 | 5.98
Cc1ccc2cc(C3(O)CCN(C(=O)CN4CCCC4)CC3)ccc2n1 | 1.48 | -47.1
Cc1cnn(CC(C)NCc2csc(-c3cnn(C)c3)n2)c1 (stereo unspecified) | 1.91 | -23.5

SMILES | Percent Effect [1] [%] | Percent Effect [2] [%]
CCn1c(Cn2cncn2)nnc1C1CCN(Cc2ccncc2)CC1 | 4.98 | 0.0626
COc1cc(C)c(S(=O)(=O)NCc2cccnc2N(C)C)c(C)c1 | 2.73 | -18.1
CN(C)C(=O)Cc1nc(CN2CCn3c(nnc3C3CC3)C2)cs1 | -1.22 | 10.2
O=C(NCc1ccco1)[C@@]12CCO[C@@H]1CCN(CCN1CCCC1)C2 | 1.05 | -24.8
CN(C)CC1CN(CCOc2cccc(C#N)c2)CCO1 (stereo unspecified) | -0.815 | 15.6
CS(=O)(=O)N1Cc2nccn2CC(Cn2ncccc2=O)C1 (stereo unspecified) | 1.17 | -8.61
O=C(CCc1nccs1)N1CCN(c2ccccc2F)CC1 | -6.57 | -11.9
CNC(=O)c1ccc(OC2CCN(S(C)(=O)=O)CC2)c(Cl)c1 | -0.864 | -64.7
CN1CCCC1CNC(=O)CCCOc1ccc(F)cc1 (stereo unspecified) | -1.43 | 1.57
Cc1nn(C)c(N(C)C)c1CNCCNS(C)(=O)=O | -4.66 | 17.7
Cc1ccc(NC(=O)C2CSCN2C(=O)c2cnccn2)c(C)c1 (stereo unspecified) | 1.01 | -39.3
CCc1nnsc1C(=O)N1CCCN(Cc2nccn2C)CC1 | 1.58 | 15.5
Cc1noc(C)c1C(=O)N1CC[C@H]2C[C@@H](c3ccncn3)O[C@@H]2C1 | 2.79 | 3.86
COc1ccccc1CC(=O)N1CCC(NCc2cccnc2)CC1 | 1.11 | 22.4
COc1ccccc1OCC(=O)NCC(O)(c1ccccc1)C1CC1 (stereo unspecified) | -1.26 | 6.19
COc1ccccc1C1(C(=O)NCCN2CCOCC2)CCOCC1 | 10.8 | 21.5
O=C(CCc1cscn1)N1CCCC(c2ccn[nH]2)C1 (stereo unspecified) | -1.82 | 5.88
COc1cc(N2C[C@H]3OCC[C@H]3[C@H](C(=O)NC3CC3)C2)ncn1 | 3.81 | -2.62
CS(=O)(=O)NC1CCN(C(=O)NCCNc2ccccn2)CC1 | 3.96 | 19.1
O=C(NCc1cc(O)ncn1)C1COc2ccccc2C1 (stereo unspecified) | -3.92 | 12.8
CCNC(=O)N1CCCCC1CCNS(C)(=O)=O (stereo unspecified) | -3.62 | 4.69
c1ccc(-c2cnc(CNC3CCCN(c4cccnn4)C3)o2)cc1 (stereo unspecified) | -3.48 | 4.96
CC(O)CN1CCC(CNCc2ccc(S(C)(=O)=O)cc2)CC1 (stereo unspecified) | 3.1 | -4.03
